# Experimental data as given in the supplement of paper PMC8728848.
# The full list was thinned out, with the strongest signals kept by preference.
# B1: MUC1-SEA-mFcIgG2a (Homo sapiens), P15941 (SEA domain only) (protein)
# chain: DAAQPARRAVRSSSELTSEQKLISEEDLSRLVHNGTSARATTTPASKSTPFSIPSHHSDTPTTLASHSTKTDASSTHHSTVPPLTSSNHSTSPQLSTGVSFFFLSFHISNLQFNSSLEDPSTDYYQELQRDISEMFLQIYKQGGFLGLSNIKFRPGSVVVQLTLAFREGTINVHDVETQFNQYKTEAASRYNLTISDASVSDVPFPFSAQSGSDDDDKALEPRGPTIKPCPPCKCPAPNLLGGPSVFIFPPKIKDVLMISLSPIVTCVVVDVSEDDPDVQISWFVNNVEVHTAQTQTHREDYNSTLRVVSALPIQHQDWMSGKEFKCKVNNKDLPAPIERTISKPKGSVRAPQVYVLPPPEEEMTKKQVTLTCMVTDFMPEDIYVEWTNNGKTELNYKNTEPVLDSDGSYFMYSKLRVEKKNWVERNSYSCSVVHEGLHNHHTTKSFSRTPGKHHHHH
# Experiments:
# Assay in all cases: glycan array binding signal (z-score within array); higher = stronger binding
# Conditions in all cases: glycan notation: IUPAC condensed, linker removed
# [1] = molecular target: Fuc(a1-2)Gal
# How it was run: (§1)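 The binding signal is a Z-score computed within each array and averaged over linkers. Arrays of the same protein sequence at different concentrations or buffers were also averaged together. Data originate from 3228 arrays in the Consortium for Functional Glycomics database, kept only where the protein sequence was available.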
# [2] = molecular target: Fuc(a1-2)Gal(b1-3)GalNAc
# How it was run: as §1
# [3] = molecular target: Fuc(a1-2)Gal(b1-3)GalNAc(b1-3)Gal
# How it was run: as §1
# [4] = molecular target: Fuc(a1-2)Gal(b1-3)GlcNAc
# How it was run: as §1
# [5] = molecular target: Fuc(a1-2)Gal(b1-4)Glc
# How it was run: as §1
# [6] = molecular target: Fuc(a1-2)Gal6S(b1-4)Glc6S
# How it was run: as §1
# [7] = molecular target: Fuc(a1-2)[Gal(a1-3)]Gal
# How it was run: as §1
# [8] = molecular target: Fuc(a1-2)[GalNAc(b1-3)]Gal
# How it was run: as §1
# [9] = molecular target: Fuc(a1-3)[Gal(b1-4)]GlcNAc
# How it was run: as §1
# [10] = molecular target: Fuc(a1-3)[Gal(b1-4)]GlcNAc(b1-2)Man(a1-6)[Gal(b1-4)GlcNAc(b1-2)Man(a1-3)]Man(b1-4)GlcNAc(b1-4)GlcNAc
# How it was run: as §1
# [11] = molecular target: Fuc(a1-3)[Gal(b1-4)]GlcNAc(b1-4)Gal(b1-4)[Fuc(a1-3)]GlcNAc(b1-4)Gal(b1-4)[Fuc(a1-3)]GlcNAc
# How it was run: as §1
# [12] = molecular target: Fuc(a1-3)[Gal3S(b1-4)]GlcNAc6S
# How it was run: as §1
# [13] = molecular target: Gal(b1-4)GlcNAc(b1-6)Gal(b1-4)GlcNAc(b1-6)GalNAc
# How it was run: as §1
# [14] = molecular target: Gal3S(b1-3)[Fuc(a1-4)]GlcNAc
# How it was run: as §1
# [15] = molecular target: Gal3S(b1-4)Glc6S
# How it was run: as §1
# [16] = molecular target: Gal3S6S(b1-4)GlcNAc6S
# How it was run: as §1
# [17] = molecular target: Gal4S6S(b1-4)GlcNAc
# How it was run: as §1
# [18] = molecular target: Gal6S(b1-4)Glc6S
# How it was run: as §1
# [19] = molecular target: GlcNAc(a1-6)Gal(b1-4)GlcNAc
# How it was run: as §1
# [20] = molecular target: GlcNAc(b1-3)Gal
# How it was run: as §1
# [21] = molecular target: GlcNAc(b1-4)Gal(b1-4)GlcNAc
# How it was run: as §1
# [22] = molecular target: GlcNAc(b1-4)[GlcNAc(b1-6)]GalNAc
# How it was run: as §1
# [23] = molecular target: Man(a1-2)Man(a1-3)[Man(a1-6)]Man(a1-6)[Man(a1-2)Man(a1-3)]Man(b1-4)GlcNAc(b1-4)GlcNAc
# How it was run: as §1
# [24] = molecular target: Man(a1-3)[Man(a1-6)]Man(b1-4)GlcNAc(b1-4)GlcNAc
# How it was run: as §1
# [25] = molecular target: Man(a1-6)Man
# How it was run: as §1
# [26] = molecular target: Neu5Ac(a2-6)Gal(b1-4)GlcNAc(b1-2)Man(a1-3)[Gal(b1-4)GlcNAc(b1-2)Man(a1-6)]Man(b1-4)GlcNAc(b1-4)GlcNAc
# How it was run: as §1
# [27] = molecular target: Neu5Ac(a2-6)Gal(b1-4)GlcNAc(b1-3)Gal(b1-4)GlcNAc
# How it was run: as §1
# [28] = molecular target: Neu5Ac(a2-8)Neu5Ac(a2-3)[GalNAc(b1-4)]Gal(b1-4)Glc
# How it was run: as §1
binder,measurement,setting,value
B1,glycan array binding signal (z-score),[1],-0.228
same,glycan array binding signal (z-score),[2],-0.514
same,glycan array binding signal (z-score),[3],7.39
same,glycan array binding signal (z-score),[4],0.04
same,glycan array binding signal (z-score),[5],0.163
same,glycan array binding signal (z-score),[6],1.99
same,glycan array binding signal (z-score),[7],0.424
same,glycan array binding signal (z-score),[8],-0.373
same,glycan array binding signal (z-score),[9],0.485
same,glycan array binding signal (z-score),[10],-0.32
same,glycan array binding signal (z-score),[11],-0.045
same,glycan array binding signal (z-score),[12],1.11
same,glycan array binding signal (z-score),[13],-0.381
same,glycan array binding signal (z-score),[14],-0.332
same,glycan array binding signal (z-score),[15],2.09
same,glycan array binding signal (z-score),[16],3.49
same,glycan array binding signal (z-score),[17],0.978
same,glycan array binding signal (z-score),[18],2.14
same,glycan array binding signal (z-score),[19],-0.14
same,glycan array binding signal (z-score),[20],-0.151
same,glycan array binding signal (z-score),[21],-0.565
same,glycan array binding signal (z-score),[22],-0.223
same,glycan array binding signal (z-score),[23],-0.266
same,glycan array binding signal (z-score),[24],-0.235
same,glycan array binding signal (z-score),[25],-0.113
same,glycan array binding signal (z-score),[26],-0.245
same,glycan array binding signal (z-score),[27],-0.465
same,glycan array binding signal (z-score),[28],-0.453
